S2 tox: cell viability loss in ATXN counter-screen. S2 cells (HEK-293 line with an ATXN2-luciferase reporter) viability, CellTiter-Fluor protease fluorescence, 24 h. Potency, µM (highest dose often 56.7 µM), hits mostly cytotoxic. 400,000 compounds, 0.49% hits. AID 651635; note: nearly all actives have a fitted effect of over 40% in size
HepG2 viability: kills HepG2 cells in TGF-b inhibitor counter-screen; 410,000 compounds, 0.76% hits; AID 588856; Potency, µM (series often up to 46.1 µM), for inactives: top-dose activity change, negative = cytotoxicity, actives largely listed as cytotoxic; HepG2 CAGA-GFP viability, ATP luminescence, 18 h
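HepG2 CAGA-GFP cells (1000/well, DMEM with 1% FBS) received compound, then TGF-beta at 500 pg/mL final, and were incubated 18 hours at 37 degrees C. Viability was read by CellTiter-Glo luminescence. Media-only wells were set as complete cell-killing and DMSO as no toxicity.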
DT40 TDP1 CPT: DT40-hTDP1 cell growth loss with CPT | 420,000 compounds, 12% hits | chicken DT40 Tdp1-/-;hTDP1 cells + 20 nM CPT, ATP luminescence, 48 h | Potency, µM (top dose mostly 46.2 µM), without a hit: top-dose activity change, negative = growth inhibition, hits mostly inhibitors; note: % is set by controls: 0 for no effect and ±100 for the full control effect; nearly all actives have a fitted effect of over 55% in size
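Chicken DT40 Tdp1-/- cells complemented with human TDP1, 400 cells/well, exposed to compounds plus 20 nM camptothecin for at least 48 h at 37 C; viability read as ATP content by CellTiter-Glo luminescence.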
ATXN2 expr inh: reduces ATXN2 reporter expression in HEK-293 cells | HEK-293 ATXN2-luciferase reporter, luminescence, 24 h | AID 1745845 | 360,000 compounds, 0.72% hits | Potency, µM (highest dose often 57 µM), for inactives: at the top dose activity change, negative = inhibition, most hits filed as inhibitors; note: % is set by controls: 0 for no effect and ±100 for the full control effect; nearly all actives have a fitted effect of over 55% in size
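qHTS (up to 57 uM final) was run with 24 h compound exposure of reporter cells at 37 °C. Each well was multiplexed: SteadyGlo luminescence measured ATXN2-luciferase expression after a fluorogenic Gly-Phe-AFC viability readout (25 uM final).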
DT40 TDP1 no CPT: qHTS for Inhibitors of human tyrosyl-DNA phosphodiesterase 1 (TDP1): qHTS in cells in absence of CPT. DT40 Tdp1-/- hTDP1 cells, no CPT, ATP luminescence, 48 h. Potency, µM (titrated, usually from 46.2 µM), for the others: top-dose activity change, negative = growth inhibition, usual class: inhibitors. 420,000 compounds, 15% hits; note: % is set by controls: 0 for no effect and ±100 for the full control effect; nearly all actives have a fitted effect of over 55% in size
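No-CPT arm: Tdp1-/-;hTDP1 DT40 cells (400/well) plus compounds, incubated ≥48 hr at 37 °C. Readout CellTiter-Glo luminescence.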
TGFb inhibitor: blocks TGF-b signaling; 410,000 compounds, 1.2% hits; HepG2 CAGA-GFP TGF-b/SMAD3 reporter, GFP fluorescence, 18 h; TGF-beta stimulated, 500 pg/mL final; Potency, µM (top dose mostly 46.1 µM), for the others: at the highest dose activity, negative = inhibition, actives largely listed as inhibitors; AID 588855; note: % is set by controls: 0 for no effect and ±100 for the full control effect; nearly all actives have a fitted effect of over 65% in size
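Smad-responsive CAGA-GFP expression was quantified in HEPG2 cells exposed to compounds and 500 pg/mL final TGF-beta for 18 h at 37 degrees C; unstimulated wells defined full inhibition.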
* marks the source's active call; other numbers are inactive results; i = inactive; ? = inconclusive; nt = no result given. Sampled rows, rich in hits. Any-hit rate of the full collection: about 17%. Calls come from the whole dose curve; as a rule, active = well fitted curve in the direction sought with a large enough effect; inconclusive = small, poorly fitted or top-dose-only effect, or another doubt; inactive = no such curve, though single readings can be large; an effect the other way counts as inactive or inconclusive. Potency is the fitted concentration of half-maximal effect.

SMILES | S2 tox | HepG2 viability | DT40 TDP1 CPT | ATXN2 expr inh | DT40 TDP1 no CPT | TGFb inhibitor
COc1ccccc1C(=O)NC(=O)CSc1nnc(N)s1 | ? | -1% | -15% | -6% | 17% | 2%
CC1CCCN(S(=O)(=O)c2ccc(NC(=O)c3nc(SC(C)C)ncc3Cl)cc2)C1 (stereo not given) | i | -11% | 8.2µM* | 8% | 13µM* | 0%
COc1ccc(Cl)cc1NC(=O)CC1CCCC1 | i | -13% | 0% | 2% | 0% | 1%
N#Cc1cc2cc3c(cc2nc1NCCNC(=S)NCCCN1CCOCC1)OCO3 | i | 0% | -28% | -1% | ? | -6%
CCN(CC)c1ccc(NC(=O)CN2CCN(c3nc(C)cc(C)n3)CC2)cc1 | i | -5% | ? | -3% | 16µM* | 23%
COc1ccc2ccccc2c1CN1CCN(C(=O)c2ccccc2)CC1 | i | -34% | ? | -16% | 15µM* | 0%
CCC(=NCCc1c(C)[nH]c2ccccc12)C1=C(O)CC(c2ccccc2)CC1=O (stereo not given) | ? | -17% | 4.1µM* | -24% | 2.9µM* | ?
O=C(NCc1cc(Cl)cc(Cl)c1)c1ccc2nc([C@@H]3O[C@H](CO)[C@@H](O)[C@H]3O)[nH]c2c1 | i | 2% | 4% | 8% | -3% | 16%
Cc1nc2ccc(S(=O)(=O)Nc3ccc(-c4nc5cccnc5s4)cc3)cc2s1 | nt | -8% | -1% | 4% | -23% | -17%
O=S(=O)(c1ccc(N2CCN(Cc3ccccc3)CC2)nc1)N1CCCC1 | i | -20% | 16µM* | -22% | ? | -22%
COC(=O)c1ccc(COc2ccccc2/C=C(\C#N)C(=O)Nc2ccccc2C)cc1 | ? | -8% | 6% | -5% | 0% | 4%
Cc1ccc(NC(=O)Nc2nnc(N3CCCCC3)s2)c(C)c1 | i | 10% | 6% | 2% | -18% | 3%
CC(C)CN(C(=O)CN1CCc2ccccc21)c1c(N)n(CC(C)C)c(=O)[nH]c1=O | i | -6% | -18% | nt | -4% | -7%
CC(C)NC(=O)C1CCN(C(=O)c2cc3sccc3n2Cc2ccc(F)cc2)CC1 | i | -23% | 6.5µM* | ? | 7.3µM* | -25%
CC1=C(C(=O)N(C(C)C)C(C)C)CC(CC(=O)NC2CCCC2)C(=O)N1Cc1ccccc1 (stereo not given) | i | -5% | -15% | -1% | ? | 1%
NC(=O)c1ccc(NC(=O)COC(=O)c2c3c(nc4ccccc24)/C(=C\c2cccs2)CCC3)cc1 | i | -28% | ? | nt | 21µM* | -43%
O=C(CNCc1ccc(F)cc1)Nc1ccc(S(=O)(=O)N2CCOCC2)cc1 | i | -9% | -24% | -8% | -1% | -5%
Cc1ccc(CN(Cc2ccco2)C(=S)NCC(=O)NCc2cccnc2)cc1 | i | 6% | -1% | -16% | ? | -3%
CC(C)CCCC(C)NCCC(C)C (stereo not given) | i | nt | nt | -2% | nt | nt
Cc1ccc(OCCC(=O)OCC(=O)c2c(N)n(CC(C)C)c(=O)n(C)c2=O)cc1 | i | -6% | ? | -21% | ? | 8%
CCOc1ccc(NCC(=O)Nc2ccc(Cl)cc2C)cc1 | ? | -19% | ? | -1% | ? | 4%
CCOC(=O)c1ccc(NC2=CC(c3ccc(Br)cc3)N(c3ccc(C(=O)OCC)cc3)C2=O)cc1 (stereo not given) | i | -4% | nt | -8% | nt | -1%
CC(C)n1c(-c2ccc(C(C)(C)C)cc2)n[nH]c1=S | i | -33% | 11µM* | -21% | ? | -5%
COc1ccc(CCNC(=O)c2cc3c(=O)n4ccccc4nc3n(CC3CCCO3)c2=N)cc1OC (stereo not given) | i | -8% | 21µM* | 6% | ? | -11%
CCN1CCN(c2oc(/C=C/c3ccc(OC)c(OC)c3)nc2C#N)CC1 | nt | -25% | 16µM* | nt | ? | ?
SMILES | S2 tox | HepG2 viability | DT40 TDP1 CPT | ATXN2 expr inh | DT40 TDP1 no CPT | TGFb inhibitor
CCOC(=O)c1nnn(C(CC)C(=O)Nc2c(C)cccc2C)c1C(=O)OCC (stereo not given) | i | 0% | -4% | 0% | -4% | ?
O=C(CCl)N1CCN(C(=O)C2COc3ccccc3O2)CC1 (stereo not given) | ? | -15% | ? | -30% | 3.7µM* | -13%
COc1cc(OC)cc(-c2sc3ccc(OC)cc3c2C#CCO)c1 | i | -30% | ? | -14% | 21µM* | ?
COC(=O)C1=CN(Cc2cccs2)C=C(C(=O)OC)C1c1cccc(Cl)c1 | ? | 10µM* | 4% | -18% | ? | ?
CCCCCCCCN1C(=O)[C@H](CC(=O)N2CCOCC2)C[C@@]2(C(=O)OCC)CCCC=C12 | ? | nt | 12µM* | ? | 9.2µM* | nt
CC(C)(C)c1ccc(C(=O)O[C@H]2[C@H](Cc3ccccc3)NS(=O)(=O)[C@H]3C[C@@H]4C=C[C@]23O4)cc1 | i | 3% | ? | ? | ? | -10%
Cc1csc2sc(-c3ccnc(SCC(=O)NCc4ccccc4)n3)c(C)c12 | i | -5% | 0.73µM* | -1% | 0.73µM* | ?
CCCN1CCCc2cc(CN(CCCN3CCOCC3)C(=O)Nc3ccc(Cl)c(Cl)c3)ccc21 | 10µM* | -37% | 26µM* | 0% | 7.3µM* | ?
COc1ccc2nc(C)cc(N3CCN(c4ccccc4)CC3)c2c1 | i | -26% | 21µM* | -36% | 18µM* | ?
Cc1ccc(-c2cn3c(n2)sc2cc(C(=O)N4CCCCC4)ccc23)cc1 | nt | -33% | -79% | nt | 16µM* | -21%
CC(=O)N1c2ccc(S(=O)(=O)N(C)c3cc(C)ccc3C)cc2CC1C (stereo not given) | i | -8% | ? | nt | 23µM* | 0%
CCN(CC)CCn1c2ccccc2c2nc(C)sc21 | i | -10% | -4% | -12% | 3% | 4%
COc1ccc(CCNC(=O)c2cc3c(=O)n4ccccc4nc3n(C3CCCCC3)c2=N)cc1OC | ? | -43% | ? | nt | ? | ?
O=C(Nc1ccc2c(c1)OCCO2)C(C1CC1)n1c(=O)c(-c2ccco2)nc2ccccc21 (stereo not given) | nt | nt | 1% | nt | -18% | nt
CC12CCC(O)CC1=CCC1C2CCC2(C)C3=NN=CC3CC12 (stereo not given) | i | 7% | -17% | -19% | ? | 0%
COc1cccc(-c2csc(N3CCN(C(=S)Nc4cccc(Cl)c4)CC3)n2)c1 | ? | -55% | -15% | ? | -25% | ?
O=C(c1c(Cl)nc2sccn12)N(C(=O)c1c(Cl)nc2sccn12)c1ccc(Cl)cn1 | i | -16% | -26% | 57% | -26% | -6%

High-throughput results from PubChem BioAssay.
